A short description of assay [1]: ATG_GLI_CIS: Attagene CIS-FACTORIAL HepG2 Assay for human Zinc Finger Protein GLI1 (AID 2282945). The following applies: HepG2, Attagene cis-factorial reporter mRNA, GLI element; actives raise or lower the signal. In outline:
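Bidirectional curve fits relative to DMSO, using reporter mRNA levels from RT-PCR plus capillary electrophoresis. Cells were HepG2 transiently carrying cis-regulated reporter constructs, harvested 24 h after dosing.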

A short description of assay [2]: ATG_GRE_CIS: Attagene CIS-FACTORIAL HepG2 Assay for human Glucocorticoid Response Elements (GRE) (AID 2282947). Particulars: HepG2 GRE cis-reporter, Attagene multiplex mRNA; actives raise or lower the signal. The method in brief: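 Assay uses human hepatoma HepG2 cells transfected with cis-promoter reporter units, exposed 24 h. mRNA from reporters detected by RT-PCR plus capillary electrophoresis; DMSO serves as negative control and baseline.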

Assay [3] in a line: ATG_ISRE_CIS: Attagene CIS-FACTORIAL HepG2 Assay for human Interferon Regulatory Factor 1 (IRF1) binding to an Interferon-Stimulated Response Element (ISRE) (AID 2282948). Particulars: HepG2 ISRE cis-reporter (Attagene), mRNA transcription readout; actives raise or lower the signal. The method in brief: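 Transfected HepG2 (multiple reporter transcription units, cis elements) dosed 24 h. RNA → oligo(dT) RT → PCR → 6-FAM primer extension → HpaI → CE. DMSO = negative control/baseline.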

The nature of assay [4]: ATG_M_32_CIS: Attagene CIS-FACTORIAL HepG2 Assay for M32 Transcription Factor (Internal Marker) (AID 2282949).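 Also: background control marker of the multiplexed CIS panel rather than a real target.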 Particulars: HepG2 Attagene cis-factorial M32 reporter, mRNA; actives raise or lower the signal. In outline: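 Internal background marker read-out: RT-PCR/capillary electrophoresis fluorescence of reporter transcripts from transiently transfected HepG2 cells after 24 h chemical exposure. Activity fitted bidirectionally relative to DMSO negative control.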

A short description of assay [5]: ATG_M_06_CIS: Attagene CIS-FACTORIAL HepG2 Assay for M06 Transcription Factor (Internal Marker) (AID 2282950). Particulars: HepG2 Attagene CIS-FACTORIAL M06 internal marker reporter; actives raise or lower the signal. The method in brief: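 Measured 24 h post-dosing in transiently transfected HepG2 cells, this internal-marker endpoint reports reporter mRNA via RT-PCR with fluorescent primer extension and capillary electrophoresis. DMSO served as negative control and baseline for bidirectional fitting.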

In assay [6] the target is Hypoxia-inducible factor 1-alpha (Homo sapiens) (UniProt Q16665). Description: ATG_HIF1a_CIS: Attagene CIS-FACTORIAL HepG2 Assay for human Hypoxia Inducible Factor 1 (HIF1A) (AID 2282951). The following applies: HepG2 Attagene cis-factorial HIF1a reporter transcription; actives raise or lower the signal. The method in brief:
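Transient MRTU transfection of human HepG2 liver cells, 24 h compound treatment, then total RNA isolation, oligo(dT) reverse transcription, PCR amplification, fluorescent labelling and capillary electrophoresis of reporter fragments. Gain or loss relative to DMSO.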

Assay [7] addresses Hepatocyte nuclear factor 6 (Homo sapiens) (UniProt Q9UBC0). Description: ATG_HNF6_CIS: Attagene CIS-FACTORIAL HepG2 Assay for human Hepatocyte Nuclear Factor 6 (HNF6) (AID 2282952). Particulars: HepG2 Attagene cis-factorial HNF6 reporter transcription; actives raise or lower the signal. In outline: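 Transiently transfected HepG2 cells expressing cis-regulated reporter transcription units were exposed to chemical for 24 h in a 24-well format. Reporter transcript abundance was determined by fluorescence capillary electrophoresis.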

Assay [8] has as its target Heat shock factor protein 1 (Homo sapiens) (UniProt Q00613). Description: ATG_HSE_CIS: Attagene CIS-FACTORIAL HepG2 Assay for human Heat Shock Transcription Factor 1 (HSE) (AID 2282953). Particulars: HepG2 HSE cis-reporter, Attagene RNA transcription; actives raise or lower the signal. The method in brief:
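Reporter mRNA induction in HepG2 is measured 24 h after dosing, using transiently transfected multiplexed cis-regulated reporter units. Signal comes from capillary electrophoresis of labelled RT-PCR products, with DMSO as negative control.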

Assay [9] is described as follows: ATG_MRE_CIS: Attagene CIS-FACTORIAL HepG2 Assay for human Metal Responsive Element (MRE) (AID 2282954). Particulars: HepG2 MRE cis-reporter transcription, Attagene multiplex; actives raise or lower the signal. In outline:
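After a 24 h chemical exposure, transiently transfected HepG2 cells yield RNA whose reporter sequences are amplified, FAM-labelled and sized by capillary electrophoresis. Curves are fitted bidirectionally relative to DMSO.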

Assay [10] is described as follows: ATG_PBREM_CIS: Attagene CIS-FACTORIAL HepG2 Assay for human Phenobarbital-responsive Enhancer Module (PBREM) (AID 2282955). The following applies: HepG2 PBREM cis-reporter, Attagene multiplexed transcription; actives raise or lower the signal. The method in brief:
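Endogenous transcription factors in human liver HepG2 cells drive a PBREM cis-element reporter, whose transcript level after 24 h treatment is quantified by RT-PCR with capillary electrophoresis; activity fitted in both directions against DMSO.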

The target of assay [11] is Paired box protein Pax-6 (Homo sapiens) (UniProt P26367). The experiment in a line: ATG_Pax6_CIS: Attagene CIS-FACTORIAL HepG2 Assay for human Paired Box 6 (PAX6) (AID 2282956). The following applies: HepG2 CIS-FACTORIAL PAX6 reporter transcription, RNA readout; actives raise or lower the signal. In outline: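 Transient MRTU transfection of HepG2 → compound exposure 24 h → TriZol RNA, oligo(dT) RT → PCR, 6-FAM primer extension, HpaI cut → capillary electrophoresis; activity fitted both directions against DMSO.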

The nature of assay [12]: ATG_PPRE_CIS: Attagene CIS-FACTORIAL HepG2 Assay for human Peroxisome Proliferator-activated Response Element (PPRE) (AID 2282958). Particulars: HepG2 PPRE cis-element reporter, Attagene transcription factor profiling; actives raise or lower the signal. In outline:
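HepG2, transient MRTU transfection (cis promoter elements, endogenous TFs). 24 h dosing. RNA → oligo(dT) RT → PCR → 6-FAM primer extension → HpaI digest → CE. Bidirectional fit vs DMSO.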

Assay [13] can be described thus: ATG_RORE_CIS: Attagene CIS-FACTORIAL HepG2 Assay for human RAR-related Orphan Receptor Element (RORE) (AID 2282959). Particulars: HepG2 Attagene cis-factorial RORE reporter, mRNA; actives raise or lower the signal. The method in brief:
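Transient MRTU transfection of human HepG2 liver cells (FuGene 6); 24 h compound exposure; TriZol RNA, oligo(dT) RT, PCR, FAM labeling, HpaI cut, CE fragment analysis. DMSO = negative control/baseline.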

The nature of assay [14]: ATG_Sox_CIS: Attagene CIS-FACTORIAL HepG2 Assay for human SRY-box transcription factor (SOX) (AID 2282960). Particulars: HepG2 Attagene cis-factorial SOX reporter, mRNA; actives raise or lower the signal. In outline: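 Endogenous factor activity in human liver HepG2 cells carrying transfected cis-regulated reporter units. RNA taken 24 h post-dose, reverse-transcribed, PCR-amplified and sized by capillary electrophoresis. Gain or loss of signal fitted relative to DMSO.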

Assay [15] deals with Transcription factor Sp1 (Homo sapiens) (UniProt P08047). The experiment in a line: ATG_Sp1_CIS: Attagene CIS-FACTORIAL HepG2 Assay for human Specificity Protein 1 (Sp1) (AID 2282961). Particulars: HepG2 Sp1 cis-reporter transcription, actives raise or lower the signal. The method in brief: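 Transient MRTU-transfected HepG2, 24 h compound exposure. Total RNA → oligo(dT) RT → PCR of reporter → 6-FAM primer extension → HpaI digest → CE. Endpoint fitted both directions vs DMSO.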

A short description of assay [16]: ATG_SREBP_CIS: Attagene CIS-FACTORIAL HepG2 Assay for human Sterol Regulatory Element Binding (SREBP) (AID 2282962). The following applies: HepG2 Attagene cis-factorial SREBP reporter, mRNA; actives raise or lower the signal. The method in brief: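 Transfected HepG2 (cis-regulated reporter library, endogenous TFs) → compound 24 h → total RNA → oligo(dT) RT → reporter-specific PCR → FAM primer extension, HpaI cut → CE fluorescence. Fit bidirectional vs DMSO.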

In assay [17] the target is Signal transducer and activator of transcription 3 (Homo sapiens) (UniProt P40763). Description: ATG_STAT3_CIS: Attagene CIS-FACTORIAL HepG2 Assay for human Signal Transducer and Activator of Transcription 3 (STAT3) (AID 2282963). Particulars: HepG2, Attagene cis-factorial STAT3 reporter transcription; actives raise or lower the signal. In outline: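 After a 24 h compound incubation, total RNA from MRTU-transfected HepG2 cells was converted to cDNA and reporter sequences PCR-amplified, labelled and profiled by capillary electrophoresis. Gain and loss of signal were referenced to DMSO.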

Assay [18] can be described thus: ATG_TA_CIS: Attagene CIS-FACTORIAL HepG2 Assay for human TA Basal Promoter (AID 2282964). Particulars: HepG2 Attagene CIS-factorial TA basal promoter reporter; actives raise or lower the signal. In outline: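 Cis-factorial format in HepG2: reporters report endogenous factors, not chimeric Gal4 fusions. After 24 h treatment, reporter transcripts were measured by RT-PCR-capillary electrophoresis fluorescence, analysed bidirectionally versus DMSO.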

A short description of assay [19]: ATG_PXRE_CIS: Attagene CIS-FACTORIAL HepG2 Assay for human Pregnane X Receptor Element (PXRE) (AID 2282957). Particulars: HepG2 Attagene CIS-FACTORIAL PXRE reporter, mRNA; actives raise or lower the signal. The method in brief:
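Cis-element reporter mRNA in human hepatoma HepG2 cells is measured 24 h post-dosing by RT-PCR, primer-extension labeling and capillary electrophoresis; gain or loss of signal is fitted relative to DMSO.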

Consider seven compounds from PubChem BioAssay (EPA / NIEHS).

Active and inactive are the calls of the source. The calls were made as follows: active = hit-call score of the fitted dose curve at least 0.9, where 1 is the maximum; inactive = score below 0.9.

Chain of Heat shock factor protein 1 (Homo sapiens) (Q00613 whole entry, looked up): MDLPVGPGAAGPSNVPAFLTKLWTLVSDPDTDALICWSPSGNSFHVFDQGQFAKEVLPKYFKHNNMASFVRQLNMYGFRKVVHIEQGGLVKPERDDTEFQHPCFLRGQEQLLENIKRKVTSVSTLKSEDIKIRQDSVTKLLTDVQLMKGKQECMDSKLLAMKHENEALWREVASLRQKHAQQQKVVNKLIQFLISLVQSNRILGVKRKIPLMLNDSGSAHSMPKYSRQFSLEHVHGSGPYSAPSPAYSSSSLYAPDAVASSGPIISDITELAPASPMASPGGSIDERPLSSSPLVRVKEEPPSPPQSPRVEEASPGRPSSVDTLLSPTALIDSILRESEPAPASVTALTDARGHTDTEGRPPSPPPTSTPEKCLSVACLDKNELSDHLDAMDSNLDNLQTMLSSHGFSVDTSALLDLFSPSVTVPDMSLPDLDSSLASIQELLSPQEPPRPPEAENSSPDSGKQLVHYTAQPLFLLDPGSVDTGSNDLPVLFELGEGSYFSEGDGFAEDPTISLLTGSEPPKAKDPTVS
Chain of Hypoxia-inducible factor 1-alpha (Homo sapiens) (Q16665 whole entry, looked up, the tested form may be a part): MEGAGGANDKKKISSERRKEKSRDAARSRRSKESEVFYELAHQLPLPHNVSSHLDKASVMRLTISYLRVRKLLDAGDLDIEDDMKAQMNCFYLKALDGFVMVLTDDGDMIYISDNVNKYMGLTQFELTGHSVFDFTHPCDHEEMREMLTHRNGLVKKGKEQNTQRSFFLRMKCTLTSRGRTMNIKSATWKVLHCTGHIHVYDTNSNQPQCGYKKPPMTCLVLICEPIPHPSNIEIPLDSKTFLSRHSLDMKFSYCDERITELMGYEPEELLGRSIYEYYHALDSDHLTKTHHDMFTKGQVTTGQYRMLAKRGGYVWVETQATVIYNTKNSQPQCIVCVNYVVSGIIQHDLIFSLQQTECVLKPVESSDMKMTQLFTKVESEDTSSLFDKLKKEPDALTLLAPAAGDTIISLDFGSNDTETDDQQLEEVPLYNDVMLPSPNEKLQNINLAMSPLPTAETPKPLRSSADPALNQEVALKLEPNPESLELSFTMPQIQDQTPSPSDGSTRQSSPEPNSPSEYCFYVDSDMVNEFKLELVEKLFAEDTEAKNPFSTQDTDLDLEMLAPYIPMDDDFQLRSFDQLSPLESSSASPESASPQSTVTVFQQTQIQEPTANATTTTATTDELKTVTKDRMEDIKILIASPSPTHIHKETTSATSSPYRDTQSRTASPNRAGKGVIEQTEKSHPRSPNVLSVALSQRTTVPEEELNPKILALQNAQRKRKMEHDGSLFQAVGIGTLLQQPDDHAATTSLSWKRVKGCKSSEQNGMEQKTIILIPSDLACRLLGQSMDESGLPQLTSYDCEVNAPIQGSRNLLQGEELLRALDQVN
Chain of Signal transducer and activator of transcription 3 (Homo sapiens) (P40763 whole entry, looked up): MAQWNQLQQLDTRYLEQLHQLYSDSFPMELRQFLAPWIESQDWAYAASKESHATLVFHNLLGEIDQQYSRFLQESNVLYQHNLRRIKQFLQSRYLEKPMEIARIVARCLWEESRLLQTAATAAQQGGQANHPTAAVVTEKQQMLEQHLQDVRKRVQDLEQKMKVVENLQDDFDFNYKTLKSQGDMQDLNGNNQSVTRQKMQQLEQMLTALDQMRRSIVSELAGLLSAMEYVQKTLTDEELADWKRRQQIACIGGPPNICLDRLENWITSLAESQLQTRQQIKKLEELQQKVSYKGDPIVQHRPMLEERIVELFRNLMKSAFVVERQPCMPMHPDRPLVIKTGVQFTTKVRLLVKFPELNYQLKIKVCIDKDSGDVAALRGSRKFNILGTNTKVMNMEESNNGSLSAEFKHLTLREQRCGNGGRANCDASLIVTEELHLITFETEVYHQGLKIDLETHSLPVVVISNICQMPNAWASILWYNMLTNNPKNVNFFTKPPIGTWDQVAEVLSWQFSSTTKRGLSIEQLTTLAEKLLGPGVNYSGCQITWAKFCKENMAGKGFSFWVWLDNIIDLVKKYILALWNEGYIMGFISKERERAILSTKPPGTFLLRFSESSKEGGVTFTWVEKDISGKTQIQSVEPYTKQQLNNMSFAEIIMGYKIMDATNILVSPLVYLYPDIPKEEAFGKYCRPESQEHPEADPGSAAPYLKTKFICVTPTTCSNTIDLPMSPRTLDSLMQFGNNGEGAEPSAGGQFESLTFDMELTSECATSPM
Chain of Transcription factor Sp1 (Homo sapiens) (P08047 whole entry, looked up): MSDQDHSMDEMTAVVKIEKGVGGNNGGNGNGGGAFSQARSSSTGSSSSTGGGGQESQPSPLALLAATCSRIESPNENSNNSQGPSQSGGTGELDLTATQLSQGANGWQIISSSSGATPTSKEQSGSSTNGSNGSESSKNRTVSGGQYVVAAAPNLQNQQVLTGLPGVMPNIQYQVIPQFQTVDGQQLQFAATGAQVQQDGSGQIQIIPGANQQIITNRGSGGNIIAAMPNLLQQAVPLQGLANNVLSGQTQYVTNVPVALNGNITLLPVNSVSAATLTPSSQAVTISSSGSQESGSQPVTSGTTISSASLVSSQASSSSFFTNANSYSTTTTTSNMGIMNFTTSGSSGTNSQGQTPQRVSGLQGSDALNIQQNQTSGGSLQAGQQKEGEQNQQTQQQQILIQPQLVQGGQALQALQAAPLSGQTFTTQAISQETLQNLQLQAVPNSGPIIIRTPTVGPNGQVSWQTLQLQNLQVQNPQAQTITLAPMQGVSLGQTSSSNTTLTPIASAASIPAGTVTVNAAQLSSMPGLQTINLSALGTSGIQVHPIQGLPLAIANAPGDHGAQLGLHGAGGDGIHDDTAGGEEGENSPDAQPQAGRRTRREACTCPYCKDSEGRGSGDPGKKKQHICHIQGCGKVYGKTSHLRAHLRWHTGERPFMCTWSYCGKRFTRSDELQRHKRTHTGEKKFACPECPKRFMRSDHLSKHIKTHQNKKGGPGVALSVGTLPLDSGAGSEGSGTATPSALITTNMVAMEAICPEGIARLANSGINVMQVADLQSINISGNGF
Chain of Hepatocyte nuclear factor 6 (Homo sapiens) (Q9UBC0 whole entry, looked up): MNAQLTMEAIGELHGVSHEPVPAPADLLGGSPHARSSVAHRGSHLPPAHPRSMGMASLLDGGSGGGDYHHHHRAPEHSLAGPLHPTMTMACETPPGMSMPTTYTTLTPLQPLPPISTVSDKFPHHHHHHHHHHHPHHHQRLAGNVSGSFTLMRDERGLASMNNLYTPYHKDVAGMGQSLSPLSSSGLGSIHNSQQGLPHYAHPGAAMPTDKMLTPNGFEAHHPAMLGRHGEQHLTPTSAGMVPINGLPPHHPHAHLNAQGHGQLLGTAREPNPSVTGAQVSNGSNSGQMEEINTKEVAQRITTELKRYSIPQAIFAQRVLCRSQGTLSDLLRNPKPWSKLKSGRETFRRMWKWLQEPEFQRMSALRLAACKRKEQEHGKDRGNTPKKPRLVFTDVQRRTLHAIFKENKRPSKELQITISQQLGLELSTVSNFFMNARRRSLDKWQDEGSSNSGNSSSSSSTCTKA
Chain of Paired box protein Pax-6 (Homo sapiens) (P26367 whole entry, looked up): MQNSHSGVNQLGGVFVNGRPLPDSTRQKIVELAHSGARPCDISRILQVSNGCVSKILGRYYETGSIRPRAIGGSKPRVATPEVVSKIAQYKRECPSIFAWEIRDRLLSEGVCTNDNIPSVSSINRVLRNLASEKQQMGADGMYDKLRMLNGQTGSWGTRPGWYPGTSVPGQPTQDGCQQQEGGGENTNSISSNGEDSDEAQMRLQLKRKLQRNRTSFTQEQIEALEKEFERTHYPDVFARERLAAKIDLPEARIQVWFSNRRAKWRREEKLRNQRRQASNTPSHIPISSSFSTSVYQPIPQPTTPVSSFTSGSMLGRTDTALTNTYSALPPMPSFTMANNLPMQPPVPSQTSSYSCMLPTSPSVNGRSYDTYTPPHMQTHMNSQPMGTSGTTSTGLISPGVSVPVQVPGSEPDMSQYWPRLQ

`COc1ccc2c(c1)c(CC(=O)O)c(C)n2C(=O)c1ccc(Cl)cc1`: the outcome in assay [1], in assay [2], in assay [3], in assay [4], in assay [5] and in assay [6] was inactive. Moreover, the compound was classed as inactive in assay [7], in [8], in assay [9], in assay [10], in assay [11] and in assay [13]. In addition, the compound was classed as inactive in assay [14], in [15], in assay [16], in assay [17] and in assay [18]. For the same compound, the AC50 (usually the concentration giving half of the maximal activity seen) in [12] was 12500 nM (active).
In the case of `COc1cccc2c1C(=O)c1c(O)c3c(c(O)c1C2=O)C[C@@](O)(C(=O)CO)C[C@@H]3O[C@H]1C[C@H](N)[C@H](O)[C@H](C)O1`, the concentration at half-maximal activity (AC50) is 1250 nM (active) in [1]; 942 nM (active) in [2]; 1630 nM (active) in assay [3]; 1230 nM (active) in assay [6]; 1660 nM (active) in assay [9]; 909 nM (active) in assay [16]. In addition, the call in assay [4], in assay [5], in assay [7], in assay [8], in [10] and in assay [11] was inactive. In addition, the compound was classed as inactive in assay [19], in assay [12], in [13], in assay [14], in assay [15] and in [17]. Further, the result in assay [18] was inactive.
As to `COc1ccc(C)cc1N`, the call in assay [1], in assay [2], in [3], in [4], in [5] and in [6] was inactive. For the same compound, the call in [7], in assay [8], in assay [9], in [10], in assay [11] and in assay [12] was inactive. For the same compound, the compound was classed as inactive in [13], in assay [14], in assay [15], in assay [16], in assay [17] and in [18].
As for `Cc1ccc(C(C)C)c(O)c1`, the result in [1], in assay [2], in [3], in [4], in [5] and in assay [6] was inactive. Moreover, the outcome in assay [7], in [8], in assay [9], in assay [10], in [11] and in [12] was inactive. For the same compound, the call in [13], in assay [14], in assay [15], in assay [16], in assay [17] and in assay [18] was inactive. Moreover, the half-maximal activity concentration (AC50) in assay [19] was 34500 nM (active).
Regarding `c1cc(-c2ccncc2)ccn1`, the compound was classed as inactive in assay [1], in assay [2], in [3], in assay [4], in assay [5] and in assay [6]. Moreover, the result in [7], in assay [8], in assay [9], in [10], in [11] and in assay [19] was inactive. Besides, the call in [12], in assay [13], in assay [14], in assay [15], in [16] and in [17] was inactive. For the same compound, the compound was classed as inactive in [18].
With `Nc1ccc2c(c1)C(=O)c1ccccc1C2=O`, the compound was classed as inactive in assay [1], in assay [2], in [3], in assay [4], in assay [5] and in [6]. The compound was called inactive in [8], in [9], in assay [10], in assay [11], in assay [12] and in assay [13]. Moreover, the call in assay [14], in assay [15], in assay [16], in assay [17] and in assay [18] was inactive. Further, in [19], the AC50 is 26900 nM (active).
For `COC(=O)c1ccc(O)cc1`, the compound was called inactive in assay [1], in assay [2], in [3], in assay [4], in [5] and in assay [6]. Also, the compound was called inactive in [7], in assay [8], in assay [9], in assay [11], in assay [12] and in [14]. Besides, the outcome in assay [15], in assay [16], in assay [17] and in assay [18] was inactive.
